Experimental data reported in the supplement of paper PMC4380459.

System: tubulin (bovine brain)
Experiment: tubulin polymerization end-point dOD, fold change relative to DMSO vehicle; higher = more polymerization (stabilization)
Details: 50 µM; 60 min; 37 °C
Method: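 In-vitro tubulin polymerization assay (Cytoskeleton HTS kit) with 4 mg/ml bovine brain tubulin in G-PEM buffer and compound at 50 uM (0.5% DMSO). Turbidity was read at 340 nm every minute for 1 h at 37 C. The end-point change in OD (dOD) was converted to % fold change relative to the DMSO vehicle (0%), and runs were scaled using DMSO and Taxol controls. The paper calls >20% an effect, 20-40% weak and >40% strong; positive values mean stabilization, negative values destabilization. Scale: negative = destabilization.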

Compound | tubulin polymerization end-point dOD [%]
Cc1ccc(NC(=S)N(Cc2cc3ccc(C)cc3[nH]c2=O)CC2CCCO2)cc1 (stereo not given) | 97.9
CCCn1c(NC(=O)C2CC(=O)N(c3ccc4c(c3)OCCO4)C2)nc2ccccc21 (stereo not given) | -4.32
O=C(Nc1ccc(N2CCc3sccc3C2)nc1)c1ccccc1F | -40.4
Cc1ccc(C(=O)Nc2nc3ccc(Cl)cc3s2)cn1 | -82.9
CCc1ccccc1NC(=S)N(CCCO)Cc1cc2cc(C)cc(C)c2[nH]c1=O | -51.6
Cc1cc2cc3c(cc2nc1SCC(=O)Nc1c(C)cccc1C)OCO3 | 145
Cc1cccc(Cc2cnc(NC(=O)c3sc4ccccc4c3Cl)s2)c1 | 81.7
COc1cc(CNc2ccc(Br)cc2)cc(OC)c1OC | -37.3
O=C(Nc1ncc(Cc2ccc(Cl)cc2)s1)c1cnccn1 | -97.6
Cc1ccc(-c2csc3ncn(CC4CCCCO4)c(=O)c23)cc1 (stereo not given) | -190
COc1cc(C2NC(=O)c3ccccc3N2)cc2c1OCO2 (stereo not given) | -31.5
Cc1cc2cc3c(cc2nc1SCC(=O)Nc1ccccc1C(F)(F)F)OCO3 | -12.8
COc1ccc(Cl)cc1NC(=O)CSc1nnc(-c2ccncc2)n1-c1ccccc1 | -50.9
CC(=O)Nc1ccc(Nc2nc(-c3c(C)nc4ccccn34)cs2)cc1 | 30.8
O=C1CCCN1Cc1ccc(-c2ccccc2CNc2ncccn2)cc1 | -32.9
c1ccc(CCc2nc3c4ccccc4ncn3n2)cc1 | -31.9
O=C(c1cncn1-c1ccccc1)N1CCN(c2cccc(Cl)c2)CC1 | -50
CCc1ccccc1NC(=O)CSc1nc2cc3c(cc2cc1C#N)OCCO3 | -23.9
CC(=O)c1c(C)oc2c1cc(NS(=O)(=O)c1ccc(Cl)cc1)c1ccccc12 | 2.59
CCc1cc2cc3c(cc2nc1SCC(=O)Nc1ccccc1Cl)OCCO3 | 11.4

Compound | tubulin polymerization end-point dOD [%]
CCc1cc2cc3c(cc2nc1SCC(=O)NCCc1ccccc1)OCO3 | 387
COc1cc(-c2onc3ccc(Cl)cc23)cc(OC)c1OC | 95.2
O=C(Nc1ncc(Cc2ccc(F)cc2)s1)c1ccc2c(c1)OCO2 | 20.1
Cc1ccc(C)c(NC(=O)CSc2nc3cc4c(cc3cc2C#N)OCO4)c1 | 52.6
Cc1cc2cc3c(cc2nc1SCC(=O)Nc1ccccc1Br)OCO3 | -1.3
CC1Oc2nc3ccccc3cc2CN(Cc2ccc(F)cc2)C1=O (stereo not given) | 3.19
CCc1ccc2nc(SCC(=O)Nc3ccccc3C)c(C)cc2c1 | -20.5
CCc1noc(CSc2ncnc3scc(-c4ccc(C)cc4)c23)n1 | 30.2
COc1cc2c(cc1OC)C(c1cccs1)N(C(=O)Nc1ccc(Cl)cc1)CC2 (stereo not given) | 70.5
O=C(Nc1ncc(Cc2ccc(Cl)cc2Cl)s1)c1cnccn1 | 6.51
Cc1ccc(C2=NN(C(=O)c3ccncc3)C(c3ccccc3F)C2)cc1 (stereo not given) | -4.53
Cc1cnc(C(=O)Nc2ncc(Cc3ccc(C#N)cc3)s2)cn1 | -30.4
O=C(Nc1ccccc1Cl)N(Cc1cccs1)Cc1cc2cc3c(cc2[nH]c1=O)OCCO3 | -17.8
Cc1ccc(C)c(NC(=O)CSc2nc3ccc(C(C)C)cc3cc2C#N)c1 | -39.1
CSc1ncc(C(=O)Nc2ccc(Oc3ccc4c(c3)OCO4)cc2)cn1 | -8.44
C=CCc1ccccc1OCC(=O)N/N=C\c1ccc(Cl)cc1 | -25.9
COc1ccc(NC(=O)CSc2nc3cc4c(cc3cc2C#N)OCO4)c(OC)c1 | 23.6
O=C(Nc1nc2ccccc2[nH]1)c1cccc2ccccc12 | -76.4
CCOc1ccc(C2=[NH+]c3ccccc3C(c3cccnc3)=NN2)cc1 | 109
CCc1cc2cc(OC)ccc2nc1SCC(=O)Nc1ccccc1C | 104
